From the supplement of paper PMC10849652 come the findings set out here.

The full data set covers some 7,900 targets. This sample favours those with a hit. About 0.6% of all pairs of compound and target were hits. Values without a mark were called inactive.

Sequence of UniProt P51148 (P51148 whole entry, looked up): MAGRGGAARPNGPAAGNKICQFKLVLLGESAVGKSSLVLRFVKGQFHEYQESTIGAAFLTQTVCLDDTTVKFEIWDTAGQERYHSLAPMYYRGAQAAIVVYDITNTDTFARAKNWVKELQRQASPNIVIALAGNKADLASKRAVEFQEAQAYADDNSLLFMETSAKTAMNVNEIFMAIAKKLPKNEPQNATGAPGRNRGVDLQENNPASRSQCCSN
Sequence of UniProt O00584 (O00584 whole entry, looked up): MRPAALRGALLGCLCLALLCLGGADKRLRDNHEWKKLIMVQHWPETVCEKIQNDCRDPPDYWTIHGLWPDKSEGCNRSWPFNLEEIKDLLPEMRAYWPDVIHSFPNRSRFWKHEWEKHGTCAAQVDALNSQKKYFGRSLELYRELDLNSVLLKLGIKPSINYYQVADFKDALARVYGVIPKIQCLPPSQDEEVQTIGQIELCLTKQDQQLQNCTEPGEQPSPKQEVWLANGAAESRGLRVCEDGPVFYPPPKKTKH
Sequence of UniProt Q99643 (Q99643 whole entry, looked up): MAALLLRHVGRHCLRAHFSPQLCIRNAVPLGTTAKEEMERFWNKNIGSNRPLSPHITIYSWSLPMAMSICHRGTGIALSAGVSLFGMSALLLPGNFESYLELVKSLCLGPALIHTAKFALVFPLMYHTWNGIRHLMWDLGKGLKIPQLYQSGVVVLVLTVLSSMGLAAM
Sequence of UniProt O15127 (O15127 whole entry, looked up): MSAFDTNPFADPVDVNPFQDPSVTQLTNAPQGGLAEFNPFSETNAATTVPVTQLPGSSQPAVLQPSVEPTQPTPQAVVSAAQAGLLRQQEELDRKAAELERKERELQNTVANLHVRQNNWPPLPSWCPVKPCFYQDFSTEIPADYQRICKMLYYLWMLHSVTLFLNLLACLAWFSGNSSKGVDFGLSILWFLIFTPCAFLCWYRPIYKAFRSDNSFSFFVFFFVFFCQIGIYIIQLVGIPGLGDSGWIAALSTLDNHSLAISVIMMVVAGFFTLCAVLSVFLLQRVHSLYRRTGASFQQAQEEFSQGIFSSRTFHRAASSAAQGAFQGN
Sequence of UniProt Q7Z6E9 (Q7Z6E9 whole entry, looked up): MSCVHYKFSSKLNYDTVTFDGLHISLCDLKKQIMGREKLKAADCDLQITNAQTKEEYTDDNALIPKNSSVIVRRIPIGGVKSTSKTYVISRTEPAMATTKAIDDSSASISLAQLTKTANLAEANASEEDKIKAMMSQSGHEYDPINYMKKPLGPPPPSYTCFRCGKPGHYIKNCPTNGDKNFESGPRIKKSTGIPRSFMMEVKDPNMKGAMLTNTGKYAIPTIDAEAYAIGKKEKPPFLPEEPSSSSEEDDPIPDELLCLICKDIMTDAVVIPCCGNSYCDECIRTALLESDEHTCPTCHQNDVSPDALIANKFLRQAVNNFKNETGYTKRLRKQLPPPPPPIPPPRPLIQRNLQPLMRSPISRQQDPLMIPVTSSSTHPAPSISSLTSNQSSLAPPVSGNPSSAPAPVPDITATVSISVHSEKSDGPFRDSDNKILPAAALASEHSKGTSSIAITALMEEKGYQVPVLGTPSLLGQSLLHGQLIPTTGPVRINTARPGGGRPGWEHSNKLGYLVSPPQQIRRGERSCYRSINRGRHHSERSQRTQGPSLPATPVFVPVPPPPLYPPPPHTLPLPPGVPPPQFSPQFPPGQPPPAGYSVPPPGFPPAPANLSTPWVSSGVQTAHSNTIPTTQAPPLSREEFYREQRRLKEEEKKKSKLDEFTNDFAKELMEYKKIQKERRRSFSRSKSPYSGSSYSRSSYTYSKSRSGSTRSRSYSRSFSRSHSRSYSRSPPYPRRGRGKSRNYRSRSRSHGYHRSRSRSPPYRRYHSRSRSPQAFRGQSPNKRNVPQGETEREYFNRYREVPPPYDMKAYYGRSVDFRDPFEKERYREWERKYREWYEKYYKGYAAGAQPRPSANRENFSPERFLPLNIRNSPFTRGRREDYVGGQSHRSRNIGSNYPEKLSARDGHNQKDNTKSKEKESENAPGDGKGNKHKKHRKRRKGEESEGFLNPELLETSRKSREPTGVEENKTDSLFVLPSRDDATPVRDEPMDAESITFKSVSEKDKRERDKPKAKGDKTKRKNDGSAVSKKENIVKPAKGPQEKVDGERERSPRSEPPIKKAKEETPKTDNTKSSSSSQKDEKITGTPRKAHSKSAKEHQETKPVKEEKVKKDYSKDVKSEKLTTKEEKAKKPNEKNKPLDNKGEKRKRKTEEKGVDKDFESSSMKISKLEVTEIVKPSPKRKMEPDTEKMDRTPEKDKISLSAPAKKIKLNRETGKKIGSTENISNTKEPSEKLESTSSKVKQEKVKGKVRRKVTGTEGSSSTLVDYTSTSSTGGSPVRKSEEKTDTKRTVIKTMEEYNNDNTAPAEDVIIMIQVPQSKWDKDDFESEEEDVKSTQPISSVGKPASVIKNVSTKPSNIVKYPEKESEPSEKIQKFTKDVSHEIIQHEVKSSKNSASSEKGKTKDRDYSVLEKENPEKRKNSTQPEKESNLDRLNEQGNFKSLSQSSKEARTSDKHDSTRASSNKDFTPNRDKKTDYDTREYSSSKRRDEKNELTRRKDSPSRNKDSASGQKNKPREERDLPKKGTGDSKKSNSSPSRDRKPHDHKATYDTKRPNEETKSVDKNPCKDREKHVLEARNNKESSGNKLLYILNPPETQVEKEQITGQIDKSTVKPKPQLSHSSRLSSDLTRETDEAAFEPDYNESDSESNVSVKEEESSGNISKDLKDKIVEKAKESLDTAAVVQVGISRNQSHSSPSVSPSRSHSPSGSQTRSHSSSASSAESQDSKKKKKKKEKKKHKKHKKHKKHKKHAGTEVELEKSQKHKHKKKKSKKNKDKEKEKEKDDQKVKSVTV
Sequence of UniProt Q86VR2 (Q86VR2 whole entry, looked up): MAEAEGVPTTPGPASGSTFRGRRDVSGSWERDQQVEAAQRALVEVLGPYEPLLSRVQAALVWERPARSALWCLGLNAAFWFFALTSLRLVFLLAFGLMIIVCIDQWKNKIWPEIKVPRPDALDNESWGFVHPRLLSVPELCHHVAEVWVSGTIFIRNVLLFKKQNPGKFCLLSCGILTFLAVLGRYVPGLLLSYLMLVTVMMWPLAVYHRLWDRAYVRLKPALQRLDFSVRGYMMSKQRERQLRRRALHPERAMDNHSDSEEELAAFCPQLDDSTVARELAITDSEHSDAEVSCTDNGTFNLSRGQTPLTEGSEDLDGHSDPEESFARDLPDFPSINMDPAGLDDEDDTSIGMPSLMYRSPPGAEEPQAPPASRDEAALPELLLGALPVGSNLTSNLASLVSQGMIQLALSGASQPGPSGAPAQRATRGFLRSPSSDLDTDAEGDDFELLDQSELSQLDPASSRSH
Sequence of UniProt O00560 (O00560 whole entry, looked up): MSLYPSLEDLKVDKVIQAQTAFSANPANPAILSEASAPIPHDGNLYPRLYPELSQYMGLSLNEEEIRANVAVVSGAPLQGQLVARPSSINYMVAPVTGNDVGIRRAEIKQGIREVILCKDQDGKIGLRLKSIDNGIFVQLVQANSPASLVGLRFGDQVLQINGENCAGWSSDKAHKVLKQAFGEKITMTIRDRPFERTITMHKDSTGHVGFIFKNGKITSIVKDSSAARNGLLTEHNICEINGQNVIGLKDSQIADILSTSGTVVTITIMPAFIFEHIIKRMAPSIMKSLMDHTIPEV
Sequence of UniProt O43818 (O43818 whole entry, looked up): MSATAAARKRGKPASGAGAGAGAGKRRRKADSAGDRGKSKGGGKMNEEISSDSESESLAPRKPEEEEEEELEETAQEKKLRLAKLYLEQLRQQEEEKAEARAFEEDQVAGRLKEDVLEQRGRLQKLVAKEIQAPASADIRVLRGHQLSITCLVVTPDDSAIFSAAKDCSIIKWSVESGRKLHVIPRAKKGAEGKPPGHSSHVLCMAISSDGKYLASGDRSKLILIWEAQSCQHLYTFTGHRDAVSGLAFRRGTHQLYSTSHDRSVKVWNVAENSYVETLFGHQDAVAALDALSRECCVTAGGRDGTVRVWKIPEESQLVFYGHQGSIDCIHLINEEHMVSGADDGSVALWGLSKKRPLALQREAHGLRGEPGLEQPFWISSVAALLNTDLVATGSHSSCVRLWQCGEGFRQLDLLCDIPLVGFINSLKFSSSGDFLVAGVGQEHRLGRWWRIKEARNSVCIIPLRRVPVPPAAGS
Sequence of UniProt Q92696 (Q92696 whole entry, looked up): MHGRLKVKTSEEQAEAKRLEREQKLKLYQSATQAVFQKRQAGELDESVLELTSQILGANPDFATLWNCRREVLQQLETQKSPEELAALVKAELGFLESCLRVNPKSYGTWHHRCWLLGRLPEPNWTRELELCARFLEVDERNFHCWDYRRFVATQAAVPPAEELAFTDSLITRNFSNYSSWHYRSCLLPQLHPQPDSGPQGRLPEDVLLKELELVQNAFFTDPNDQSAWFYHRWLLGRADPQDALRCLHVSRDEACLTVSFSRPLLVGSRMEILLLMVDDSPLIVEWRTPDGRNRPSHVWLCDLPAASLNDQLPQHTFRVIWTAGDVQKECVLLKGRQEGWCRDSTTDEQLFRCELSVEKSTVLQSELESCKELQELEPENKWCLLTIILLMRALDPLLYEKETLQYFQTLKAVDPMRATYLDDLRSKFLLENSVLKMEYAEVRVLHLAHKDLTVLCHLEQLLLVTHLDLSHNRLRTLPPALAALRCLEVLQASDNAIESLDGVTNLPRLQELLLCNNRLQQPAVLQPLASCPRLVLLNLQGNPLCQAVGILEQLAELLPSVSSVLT
Sequence of UniProt Q96I25 (Q96I25 whole entry, looked up): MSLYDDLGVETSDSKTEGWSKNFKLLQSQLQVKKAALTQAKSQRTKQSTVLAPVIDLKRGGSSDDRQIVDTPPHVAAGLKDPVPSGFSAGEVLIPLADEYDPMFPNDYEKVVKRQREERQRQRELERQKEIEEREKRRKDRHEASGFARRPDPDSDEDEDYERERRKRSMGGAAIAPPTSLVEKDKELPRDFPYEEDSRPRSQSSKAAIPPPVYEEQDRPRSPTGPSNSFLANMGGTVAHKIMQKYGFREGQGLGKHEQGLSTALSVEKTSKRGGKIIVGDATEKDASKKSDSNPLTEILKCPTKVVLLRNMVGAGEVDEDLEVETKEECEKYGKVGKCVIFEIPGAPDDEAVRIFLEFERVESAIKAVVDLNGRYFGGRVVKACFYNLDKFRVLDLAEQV

Compound in the assay: c1cn2cc(-c3ccc4cn[nH]c4c3)nc(Nc3ccc(N4CCOCC4)cc3)c2n1 [entospletinib]
As to the kind of experiment: log2 fold change, soluble protein after heating vs DMSO (PISA); higher = thermal stabilisation; K562 cells, 10 uM, 30 min; active = over 0.2 and 3.5 SD of the protein, either way, in both replicates (recomputed). The method, boiled down: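 Soluble protein was quantified by TMTpro 16plex LC-MS/MS after channel sums were equalised. It was obtained as the supernatant after 21,000xg for 90 min from pooled aliquots of K562 cells (2×10^6 cells/mL, 10 μM compound, 30 min) heated for 3 min across 48°C-58°C and extracted in PBS with 0.5% NP-40 at 4°C. Thermal stability values are relative to control samples and come from duplicates. They are given as log2 fold changes.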
As to RNASEH2A (UniProt O75792), the log2 fold change is 0.011. The figure for SDHC (UniProt Q99643) is 0.032; for SKP1 (UniProt P63208) it is 0.008; for RPS3 (UniProt E9PJN9) it is 0.2. The figure for RBM17 (UniProt Q96I25) is -0.007. The figure for RRP9 (UniProt O43818) is 0.012; for RETREG3 (UniProt Q86VR2) it is 0.015. Take RAF1 isoform 2 (UniProt P04049): the log2 fold change is -0.007. The same measure for SDCBP (UniProt O00560): 0.115.

Consider RABGGTA (UniProt Q92696), for which the log2 fold change is -0.013. Take RCOR1 (UniProt Q9UKL0): the log2 fold change was 0.002. For the target SCAMP2 (UniProt O15127), the log2 fold change was -0.078. Consider RNASET2 (UniProt O00584), for which the log2 fold change is 0.05.

Regarding SHCBP1 (UniProt Q8NEM2), the log2 fold change is 0.039.

RICTOR isoform 3 (UniProt Q6R327): the log2 fold change is 0.01. For the target SCAMP2 (UniProt H3BUB6), the log2 fold change was 0.154.

In the case of RPS12 (UniProt P25398), the log2 fold change was 0.055. As for RSL1D1 (UniProt O76021), the log2 fold change is 0.01. On to SEC23A (UniProt Q15436), for which the log2 fold change is 0.106. The same measure for RBBP6 (UniProt Q7Z6E9): 0.077; for RAC1 (UniProt P63000): 0.026. Turning to RAB5C isoform 2 (UniProt P51148), the log2 fold change is -0.006. The figure for SEC24A (UniProt O95486) is 0.024.
